TDP1 cell CPT – qHTS for Inhibitors of human tyrosyl-DNA phosphodiesterase 1 (TDP1): qHTS in cells in presence of CPT. chicken DT40 Tdp1-/-;hTDP1 cells + 20 nM CPT, ATP luminescence, 48 h. Potency, µM (series often up to 46.2 µM), for inactives: top-dose activity change, negative = growth inhibition, usual class: inhibitors. 420,000 tested, 12% active. AID 686979, 2013; further: potency means the concentration at half of the fitted maximal effect; on the % scale 0 is the no-effect control and ±100 the full control effect; nearly all actives have a fitted effect of over 55% in size
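Chicken DT40 Tdp1-/- cells stably complemented with human TDP1 were seeded at 400 cells/well in medium containing 20 nM camptothecin, exposed to pin-transferred compounds, and grown at 37 °C for at least 48 hr. Viability was read as ATP luminescence.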
DT40 TDP1 no CPT – qHTS for Inhibitors of human tyrosyl-DNA phosphodiesterase 1 (TDP1): qHTS in cells in absence of CPT. AID 686978, 2013. DT40 Tdp1-/- hTDP1 cells, no CPT, ATP luminescence, 48 h. 420,000 tested, 15% active. Potency, µM (doses to about 46.2 µM), for the others: top-dose activity change, negative = growth inhibition, usual class: inhibitors; further: potency means the concentration at half of the fitted maximal effect; on the % scale 0 is the no-effect control and ±100 the full control effect; nearly all actives have a fitted effect of over 55% in size
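Luminescent ATP content (CellTiter-Glo) served as the growth readout. Knockout chicken DT40 cells expressing human TDP1 were exposed to compounds without camptothecin for a minimum 48 hr at 37 °C.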
uPA surface inh – qHTS for Inhibitors of Cell Surface uPA Generation | cell surface uPA generation assay, qHTS | Potency, µM (series often up to 38.3 µM), for inactives: top-dose activity change, negative = inhibition, most hits filed as inhibitors | 330,000 tested, 0.31% active; active means well fitted inhibition curve with a large enough effect; inconclusive means small, poorly fitted or top-dose-only effect; inactive means no such curve, though single readings can be large or run the other way; tested in mouse RAW 264.7 cells; further: potency means the concentration at half of the fitted maximal effect; on the % scale 0 is the no-effect control and ±100 the full control effect; nearly all actives have a fitted effect of over 55% in size
miR-21 act – qHTS Assay for Modulators of miRNAs and/orActivators of miR-21; AID 2288, 2010; HeLa miR-21 FLuc reporter, luciferase, 48 h; Potency, µM (series often up to 38.3 µM), inactives show top-dose activity change, positive = activation, actives largely listed as activators; 340,000 tested, under 10 active;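 further: % of control where 0% means no effect; miR-21 action dims this reporter so a rising signal means less miR-21 action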
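Luminescence from a firefly luciferase reporter carrying a miR-21 binding site downstream, stably expressed under a CMV promoter in HeLa cells that make miR-21 endogenously, reports miRNA modulation after 48 h compound exposure up to approximately 40uM final.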
TDP1 inh – qHTS Assay for Inhibitors of Tyrosyl-DNA Phosphodiesterase (TDP1). AID 485290, 2010. Tyrosyl-DNA phosphodiesterase 1 (Homo sapiens), Q9NUW8. recombinant TDP1, AlphaScreen DNA substrate cleavage. 350,000 tested, 0.28% active. Potency, µM (top dose mostly 130 µM), inactives show top-dose activity change, negative = inhibition, hits mostly inhibitors; further: potency means the concentration at half of the fitted maximal effect; on the % scale 0 is the no-effect control and ±100 the full control effect; nearly all actives have a fitted effect of over 40% in size
Target sequence (Q9NUW8 whole entry, looked up): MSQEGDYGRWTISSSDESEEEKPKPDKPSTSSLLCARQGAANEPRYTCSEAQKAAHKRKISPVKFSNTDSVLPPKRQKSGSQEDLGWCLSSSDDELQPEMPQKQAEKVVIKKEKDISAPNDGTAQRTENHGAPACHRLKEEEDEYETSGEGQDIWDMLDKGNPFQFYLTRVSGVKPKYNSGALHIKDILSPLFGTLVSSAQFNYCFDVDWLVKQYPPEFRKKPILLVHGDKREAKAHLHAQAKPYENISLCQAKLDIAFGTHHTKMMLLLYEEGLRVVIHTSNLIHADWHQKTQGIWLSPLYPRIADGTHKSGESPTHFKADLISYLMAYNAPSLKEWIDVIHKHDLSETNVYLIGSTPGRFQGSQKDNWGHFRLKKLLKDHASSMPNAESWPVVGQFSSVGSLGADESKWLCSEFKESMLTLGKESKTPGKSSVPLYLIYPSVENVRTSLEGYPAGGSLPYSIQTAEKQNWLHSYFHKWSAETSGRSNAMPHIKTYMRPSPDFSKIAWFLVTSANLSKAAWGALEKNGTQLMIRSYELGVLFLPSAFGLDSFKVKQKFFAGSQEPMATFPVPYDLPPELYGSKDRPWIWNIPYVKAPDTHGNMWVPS
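Recombinant E. coli-expressed Tdp1 (1 nM) preincubated with compound 15 min at RT, then 5'-biotin/3'-phosphotyrosine-FITC DNA substrate (15 nM) added for 5 min. AlphaScreen beads (10 ug/ml) added, 10 min RT; tyrosine-FITC cleavage read as signal loss.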
The depositor's hits bear a star; ? = inconclusive; . = not tested or not shown; [ ] = another dose, or the depositor's remark. Rows were chosen to be rich in hits. Some 16% of all compounds tested hit in one or more screens of this group. Unless noted, the call rests on the fitted dose curve; in most records, active means well fitted curve in the direction sought with a large enough effect; inconclusive means small, poorly fitted or top-dose-only effect, or another doubt; inactive means no such curve, though single readings can be large; an effect the other way counts as inactive or inconclusive.

SMILES	TDP1 cell CPT	DT40 TDP1 no CPT	uPA surface inh	miR-21 act	TDP1 inh
CC(=O)c1cccc(NC(=O)N2CCCC2C(=O)Nc2ccc3c(c2)OCCO3)c1 (stereo not drawn)	1%	-32%	2%	-26%	8%
CCOc1ccc(-c2cc3nc(C4CCN(C(=O)OC(C)(C)C)CC4)c(C(=O)Nc4cccc(C(F)(F)F)c4)cn3n2)cc1	16µM*	?	.	-12%	4%
CCc1nc2ccc(C(=O)Nc3ccc(NC(C)=O)cc3)cn2c1N(CCC(C)C)CCN(C)C	6%	-25%	.	.	.
O=[N+]([O-])c1ccc2nc(/C=C/c3ccc(Cl)cc3)[nH]c2c1	21µM*	18µM*	?	27%	4%
O=C(N/N=C/c1ccc([N+](=O)[O-])o1)c1ccc2c(c1)OCO2	2.3µM*	5.8µM*	4.5µM*	?	5%[56.1 µM]
C/C=C(/C)C(=O)O[C@H]1[C@@H](O)c2c(ccc3ccc(=O)oc23)OC1(C)C	?	-29%	3%	-1%	0%
C=CCN(CC=C)S(=O)(=O)c1ccc2nc(NC(=O)C(C)C)sc2c1	5.8µM*	2.6µM*	-17%	17%	7%
Cc1cc(-c2ccc(C)c(S(=O)(=O)N3CC(=O)Nc4ccccc43)c2)on1	-5%	4%	-4%	2%	-3%
O=C(CN1CCN(CC(=O)Nc2ccccc2Cl)CC1)Nc1ccc(F)c(F)c1	?	23µM*	9%	9%	.
CC(C)c1cccc(-c2ccc3c(c2)S(=O)(=O)c2cccc(C(=O)O)c2C3=O)c1	10%	-2%	-4%	.	3%
COc1ccc(C)c2sc(N(CCN(C)C)C(=O)c3ccc4ccccc4c3)nc12	18µM*	?	1%	1%	17%
CC(=O)N/C(=N\c1nc(C)cc(C)n1)Nc1ccc2ccccc2c1	?	?	-3%	-57%	.
Cc1ccc2nc(SCC(=O)Nc3cc([N+](=O)[O-])ccc3F)[nH]c2c1	18µM*	?	0%	10%	5%
Cc1ccc([C@H]2C[C@H](O)[C@@H](n3cc(-c4ccc(F)cc4)nn3)CN2Cc2cccs2)cc1	?	16µM*	.	.	.
CC(Sc1nnc2ccc3ccccc3n12)C(=O)Nc1ccc(Cl)cc1 (stereo not drawn)	15µM*	?	.	-2%	-8%
COc1ccc(OC2C(=O)N(Cc3ccc(F)cc3)C2c2cc(OC)c(OC)c(OC)c2)cc1 (stereo not drawn)	?	23µM*	-3%	1%	-3%
CC(=O)c1cccc(NC(=O)c2ccccc2OCc2ccc(F)cc2)c1	-29%	-28%	6%	4%	11%
Cc1cc(C(=O)CN2C(=O)NC(CCS(C)(=O)=O)C2=O)c(C)n1C1CC1 (stereo not drawn)	18µM*	5.8µM*	-3%	.	2%
O=C(Oc1c(CN2CCOCC2)cc(Cl)c2cccnc12)c1ccc(F)cc1	4.6µM*	5.2µM*	-16%	?	4%
CCCCC[C@H]1CN(Cc2ccc(OC)cc2)C(=O)[C@@H]1CC(=O)NCc1ccccc1	12µM*	11µM*	5%	15%	.
Nc1c(Cl)cc(-c2csc(NCCc3nc4cc(Cl)c(Cl)cc4n3CCCO)n2)cc1Cl	?	?	6%	4%	.
Cc1cccc(NC(=O)CCC(=O)N/N=C/c2ccc(O)cc2O)c1	-94%	?	-7%	5%	.
Cc1ccc(NC(=O)Nc2c(Cl)cccc2Cl)cn1	?	10µM*	-24%	15%	-2%
O=C(CN1CCN(C(=O)C2CCN(C(=O)/C=C/c3ccccc3)CC2)CC1)Nc1ccccc1Cl	?	18µM*	-2%	.	1%
CCOC(=O)c1nnc(-c2ccc(C)cc2)nc1Oc1ccccc1Cl	?	?	-12%	-8%	6%
SMILES	TDP1 cell CPT	DT40 TDP1 no CPT	uPA surface inh	miR-21 act	TDP1 inh
Cc1ccc(CNC(=O)c2ccc(Cn3c(=O)c4ccccc4n(CC(=O)Nc4c(C)cc(C)cc4C)c3=O)cc2)cc1	6.5µM*	4.6µM*	.	-4%	0%
NC(=O)c1ccc(NC(=O)COC(=O)c2n[nH]c3ccccc23)cc1	16%	-2%	5%	.	0%
COCOc1cc(OC)ccc1C(=O)/C=C\c1ccc2c(c1)OCO2	.	.	.	.	3%[21 µM]
CCc1nnc(NC(=O)CS(=O)(=O)c2ccccc2)s1	-12%	-2%	1%	-1%	11%
CSc1ccccc1C(=O)Nc1c(C)cccc1C	?	-19%	-4%	2%	.
O=C(Nc1ccc(-c2nc3cc(NC(=O)c4ccc(F)cc4)ccc3o2)cc1)c1ccc(F)cc1	23%	-2%	.	-4%	3%
CCN1C(=O)[C@H]2[C@@H](c3ccc(-c4ccc(F)cc4)cc3)N3CCCC[C@@]3(C(=O)OC)[C@H]2C1=O	?	?	-14%	.	-4%
Cc1cccc(Nc2c(-c3ccsc3)nc3nc(C)cc(C)n23)c1	?	?	.	1%	2%
Cc1ccc(CNS(=O)(=O)c2ccc3[nH]c4c(c3c2)CCCCC4)cc1	?	15µM*	.	11%	1%
Cc1cc(C(O)c2ncc(-c3ccc(Oc4ccccc4)cc3)[nH]2)ccc1F (stereo not drawn)	18µM*	?	.	.	.
O=C(Nc1ccc(N2CCN(C(=O)c3ccco3)CC2)cc1)c1ccc(F)cc1	?	21µM*	5%	1%	2%
Cc1[nH]n(-c2ccccc2)c(=O)c1C(c1ccccc1C(=O)O)c1c(C)[nH]n(-c2ccccc2)c1=O	-19%	6%	3%	1%	0%
COc1ccccc1Nc1nn2c(=O)c3ccc(C(=O)N4CCCC(C)C4)cc3nc2s1 (stereo not drawn)	12µM*	23µM*	-10%	?	15%
CCC(C(=O)N1CCN(c2ccccc2)CC1)n1c(C)c2cnn(-c3ccccc3)c(=O)c2c1C (stereo not drawn)	?	?	.	3%	5%
CCOc1ccccc1NC(=O)c1cccc2c1C(=O)N(C1CCCCC1)C2	?	13µM*	4%	0%	1%
COc1ccc(NC(=O)CC(C)c2ccccc2)c([N+](=O)[O-])c1 (stereo not drawn)	-21%	?	0%	-32%	5%
Brc1cc2c(cc1/C=N/Nc1nc3ccccc3s1)OCO2	15µM*	?	4%	-43%	6%
COc1ccc(-c2cnn3cc(-c4cccc(Cl)c4)cnc23)cc1	-15%	?	8%	3%	.
Cc1cc(C(=O)Nc2cc(S(C)(=O)=O)ccc2Cl)no1	-6%	-21%	5%	.	-6%
CC(=O)N1CCN(C(=O)c2ccc(-c3ccccc3Cl)o2)CC1	0%	-18%	-27%	.	1%

Compound activity deposited in PubChem BioAssay by National Center for Advancing Translational Sciences (NCATS).
